Reference: PubChem BioAssay (EPA / NIEHS)
Results filed as inconclusive are left out. Calls of active or inactive are those of the source. The calls were made as follows, unless noted: active = hit-call score of the fitted dose curve at least 0.9, where 1 is the maximum; inactive = score below 0.9.

Key:
[1] = CCTE_Shafer_MEA_dev_firing_rate_mean: CCTE's Neural Network Formation Assay for Mean Firing Rate, Shafer Lab (AID 2284031);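 also: curve fitted for loss of firing so AC50 reflects decreased mean firing rate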
How it was run: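 Primary rat cortical neurons on 48-well MEA plates, exposed from plating day 0 with dosing renewed on DIV 5 and 9. Mean well firing rate over active electrodes, recorded days 5, 7, 9, 12, summarised as trapezoidal AUC.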

[2] = CCTE_Shafer_MEA_dev_per_burst_spike_percent: CCTE's Neural Network Formation Assay for Percent of Spikes in a Burst, Shafer Lab (AID 2284032);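 also: fitted as a decrease in burst spike percentage below DMSO baseline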
How it was run: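 Rat primary cortical neurons on 16-electrode MEA wells, dosed from plating day 0 for 12 days with renewal on DIV 5 and 9; spikes-in-bursts percentage averaged over bursting electrodes, collapsed as AUC across days 5, 7, 9, 12; loss direction versus DMSO.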

[3] = CCTE_Shafer_MEA_dev_active_electrodes_number: CCTE's Neural Network Formation Assay for Number of Active Electrodes, Shafer Lab (AID 2284040; active = hit-call score of the fitted dose curve at least 0.9, where 1 is the maximum;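 also: potency for loss of active electrodes versus DMSO so lower counts are hits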)
How it was run: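 Primary rat cortical neurons on 16-electrode MEA wells, exposed from day 0 through day 12 with compound renewed at DIV 5 and 9 feeds. Active electrodes (mean firing ≥5 spikes/min) counted at DIV 5, 7, 9, 12; trapezoidal AUC across days, loss-of-signal versus DMSO.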

[4] = CCTE_Shafer_MEA_dev_burst_rate: CCTE's Neural Network Formation Assay for Burst Rate, Shafer Lab (AID 2284042);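 also: potency for loss of burst rate below DMSO control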
How it was run: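 Primary rat cortical neurons on PEI-coated 48-well MEA plates (laminin added with cells at plating) (16 electrodes/well), exposed from plating to day 12, dosing renewed at DIV 5 and 9. Burst rate averaged over active electrodes, recorded DIV 5, 7, 9, 12, summarized as AUC; loss versus DMSO.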

[5] = CCTE_Shafer_MEA_dev_bursting_electrodes_number: CCTE's Neural Network Formation Assay for Number of Bursting Electrodes, Shafer Lab (AID 2284043; active = hit-call score of the fitted dose curve at least 0.9, where 1 is the maximum;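 also: potency is for loss of bursting electrodes relative to DMSO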)
How it was run: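 Primary rat cortical neurons plated on 16-electrode MEA wells, exposed from day 0 with compound renewed at DIV 5 and 9. Electrodes bursting ≥1 burst per 2 min counted on days 5, 7, 9 and 12; trapezoidal AUC across days, fitted for loss versus DMSO.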

[6] = CCTE_Shafer_MEA_dev_per_burst_interspike_interval: CCTE's Neural Network Formation Assay for Burst Interspike Interval, Shafer Lab (AID 2284044);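 also: mean spike spacing inside bursts as AUC over recordings on days 5 7 9 12; potency for a decrease of within-burst interspike interval below DMSO level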
How it was run: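 Spontaneous activity of maturing rat cortical networks is recorded on DIV 5, 7, 9 and 12 under chronic compound exposure beginning at plating. Endpoint: burst interspike interval well-mean, collapsed into trapezoidal AUC and fitted in the negative direction relative to DMSO.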

[7] = CCTE_Shafer_MEA_dev_burst_duration_mean: CCTE's Neural Network Formation Assay for Mean Burst Duration, Shafer Lab (AID 2284045)
How it was run: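 Primary rat cortical neurons on 48-well 16-electrode MEA plates, exposed from day 0 with renewal at DIV 5 and 9; spontaneous activity recorded on days 5, 7, 9, 12. Well-mean burst duration across bursting electrodes, collapsed as trapezoidal AUC; DMSO baseline.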

[8] = CCTE_Shafer_MEA_dev_interburst_interval_mean: CCTE's Neural Network Formation Assay for Mean Interburst Interval, Shafer Lab (AID 2284046);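 also: well-mean interburst interval of bursting electrodes as AUC over four recording days; curve fitted for decrease in interburst interval relative to DMSO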
How it was run: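 Recordings on days 5, 7, 9 and 12 give well-mean interburst interval across actively bursting electrodes, summarized as area under the curve. Cultures: rat cortical neurons, continuous exposure from day 0, compound renewed at feeds; decrease analyzed versus DMSO.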

[9] = CCTE_Shafer_MEA_dev_inter_network_spike_interval_mean: CCTE's Neural Network Formation Assay for Mean Inter-network Spike Interval, Shafer Lab (AID 2284047)
How it was run: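 Primary rat cortical neurons on 16-electrode MEA wells, exposed from plating day 0 through DIV 12, compound renewed at DIV 5 and 9 media changes. Mean interval between network-spike peaks recorded DIV 5, 7, 9, 12; collapsed as trapezoidal AUC, fitted downward versus DMSO.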

[10] = CCTE_Shafer_MEA_dev_network_spike_number: CCTE's Neural Network Formation Assay for Number of Network Spikes, Shafer Lab (AID 2284048);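 also: fit as a loss of signal meaning fewer network spikes than DMSO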
How it was run: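 Primary rat cortical neurons on PEI/laminin 48-well MEA plates, dosed from plating day 0 for 12 days, renewed at DIV 5 and 9. Network spike counts recorded DIV 5, 7, 9, 12, collapsed as trapezoidal AUC; DMSO baseline.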

[11] = CCTE_Shafer_MEA_dev_network_spike_peak: CCTE's Neural Network Formation Assay for Mean Number of Electrodes in Network Spike, Shafer Lab (AID 2284049);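 also: fitted for loss of signal meaning fewer electrodes in network spikes than DMSO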
How it was run: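 Network-spike peak electrode count from recordings on days 5, 7, 9 and 12 was combined as trapezoidal area under the curve. Rat cortical cultures were treated continuously from plating, with compound renewed at each feed (DIV 5, 9); fits versus DMSO.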

[12] = CCTE_Shafer_MEA_dev_spike_duration_mean: CCTE's Neural Network Formation Assay for Mean Spike Duration, Shafer Lab (AID 2284051);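 also: mean network spike duration pooled as area under curve over DIV 5 to 12 recordings; potency for a decrease in mean network spike duration versus DMSO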
How it was run: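 Primary rat cortical neurons on 16-electrode MEA wells (PEI-coated, laminin in plating drop), exposed from plating through DIV 12 with compound renewed at DIV 5 and 9. Mean network-spike duration recorded DIV 5, 7, 9, 12; trapezoidal AUC across days, DMSO baseline.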

[13] = CCTE_Shafer_MEA_dev_per_network_spike_spike_number_mean: CCTE's Neural Network Formation Assay for Mean Number of Spikes in a Network Spike, Shafer Lab (AID 2284053);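 also: fitted as decrease in spikes per network spike relative to DMSO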
How it was run: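 Primary rat cortical neurons on 48-well, 16-electrode MEA plates were exposed from plating to DIV 12, with dosing renewed on DIV 5 and 9. Spikes per network spike (0.05 s peak window) were recorded on DIV 5, 7, 9 and 12 and collapsed as trapezoidal AUC versus DMSO.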

[14] = CCTE_Shafer_MEA_dev_per_network_spike_spike_percent: CCTE's Neural Network Formation Assay for Percent of Spikes in a Network Spike, Shafer Lab (AID 2284054)
How it was run: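 Rat primary cortical neurons were grown on 48-well MEA plates (16 electrodes/well), exposed from plating day 0 through day 12, with treatment renewed on DIV 5 and 9. Percent of spikes within 0.05 s network-spike peaks was measured, summarised as AUC across days 5, 7, 9, 12.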

[15] = CCTE_Shafer_MEA_dev_LDH: CCTE's Lactate Dehydrogenase Assay for Cytotoxicity in the Neural Network Formation Assay, Shafer Lab (AID 2284068; active = hit-call score of the fitted dose curve at least 0.9, where 1 is the maximum;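 also: exposure for twelve days from plating with re-dosing on DIV 5 and 9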)
How it was run: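 Primary rat cortical neurons were plated on PEI/laminin MEA plates and exposed from day 0 for twelve days, with compound renewed at DIV 5 and 9. Cytotoxicity was determined by spectrophotometric LDH assay relative to DMSO.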

[16] = CCTE_Shafer_MEA_dev_AB: CCTE's Alamar Blue Assay for Cytotoxicity in the Neural Network Formation Assay, Shafer Lab (AID 2284083; active = hit-call score of the fitted dose curve at least 0.9, where 1 is the maximum;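 also: twelve days of exposure from plating with re-dosing on DIV 5 and 9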)
How it was run: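 Primary rat cortical neurons on PEI-coated 48-well MEA plates, 1.5 x 10^5 cells/well in laminin drop; compound exposure from day 0 of plating for twelve days, renewed at medium changes on DIV 5 and 9. Viability read as resazurin reduction by fluorescence, relative to DMSO.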

[17] = CCTE_Shafer_MEA_dev_mutual_information_norm: CCTE's Neural Network Formation Assay for Mutual Information Normalization, Shafer Lab (AID 2284091);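 also: mutual information between electrodes summarised as area under curve across four recording days; potency is for a decrease in mutual information relative to DMSO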
How it was run: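 Primary rat cortical neurons on PEI-coated 48-well MEA plates, 1.5 x 10^5 cells/well, exposed from day 0 through day 12 with re-dosing at DIV 5 and 9. Mutual information between electrodes recorded days 5, 7, 9, 12; trapezoidal AUC, loss-of-signal fit versus DMSO.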

[18] = UKN2_HCS_IMR90_neural_migration: University of Konstanz (UKN) Leist Lab Neural Crest Cell Migration Assay in human induced IMR90 Pluripotent Stem Cells (UKN2) (AID 2284204); settings: actives raise or lower the signal
How it was run: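 iPSC-derived IMR90 neural crest cells seeded around stoppers on PLO/laminin/fibronectin; migration started in N2-S medium with EGF/FGF, compounds added after 24 h for 24 h. Migration into cell-free area imaged after calcein-AM/Hoechst staining; bidirectional fit versus DMSO.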

[19] = IUF_NPC1b_proliferation_BrdU_72hr: Leibniz Research Institute for Environmental Medicine (IUF) 72-hour Neural Progenitor Cell Bromodeoxyuridine (BrdU) Proliferation Assay (NPC1b) (AID 2284207)
How it was run: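 BrdU luminescence ELISA quantified DNA synthesis over the last 16 h of a 72 h exposure, fitted against DMSO. Primary hNPC spheres from gestational week 16-19 cortex grown with EGF/FGF at 37C, pH 7.2-7.6.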

[20] = IUF_NPC1a_proliferation_area_72hr: Leibniz Research Institute for Environmental Medicine (IUF) 72-hour Neural Progenitor Cell Proliferation Area Assay (NPC1a) (AID 2284208)
How it was run: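 Measured in 3D suspension: each well held one primary hNPC sphere grown with EGF and FGF at pH 7.2-7.6. Compound stayed on for 72 h, then area was imaged; spheres lacking growth factors defined reduced proliferation.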

[21] = IUF_NPC1_viability_72hr: Viability Assessment at 72 hours in the Leibniz Research Institute for Environmental Medicine (IUF) Neural Progenitor Cell Proliferation Assay (NPC1) (AID 2284209)
How it was run: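 Single spheres (0.25-0.35 mm) of human fetal cortex-derived neural progenitor cells were grown in proliferation medium with EGF and FGF at 37C and 5% CO2. They were exposed for 72 h without renewal, and viability was read by alamar blue resorufin fluorescence.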

[22] = CCTE_Mundy_HCI_Cortical_Synap_Neur_Matur_NeuriteSpotCountPerNeuriteLength: CCTE's Synaptogenesis and Neurite Maturation Assay in rat cortical cells for Neurite Spot Count per Neurite Length, Mundy Lab (AID 2284210)
How it was run: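 Rat primary cortical cultures, AraC added at DIV 5 to suppress glia; chemical exposure from DIV 7 to DIV 12. Fixed cells stained for MAP2 and synaptophysin plus Hoechst; synaptophysin puncta per neurite length quantified by high-content imaging, relative to DMSO.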

[23] = CCTE_Mundy_HCI_Cortical_Synap_Neur_Matur_BPCount: CCTE's Synaptogenesis and Neurite Maturation Assay in rat cortical cells for Branch Point Count, Mundy Lab (AID 2284211)
How it was run: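 Rat primary cortical cultures, AraC added DIV 5; chemicals dosed DIV 7 through DIV 12. Fixed cells stained for MAP2, synaptophysin and Hoechst; neurite branch points counted by automated high-content imaging, fitted relative to DMSO.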

Measured: AC50

C[C@@H]1CCO[C@H]2Cn3cc(C(=O)NCc4ccc(F)cc4F)c(=O)c(O)c3C(=O)N12
active: [1] 2570 nM | [2] 1640 nM | [3] 1460 nM | [4] 1670 nM | [5] 1650 nM | [6] 1800 nM | [8] 1740 nM | [10] 1540 nM | [11] 1110 nM | [12] 901 nM | [13] 983 nM | [14] 691 nM | [15] 1070 nM | [16] 1800 nM | [17] 1550 nM | [22] 7380 nM | [23] 1140 nM
inactive: [7] | [9] | [18] | [19] | [20] | [21]
